Data reported in PubChem BioAssay (NCATS).
Results filed as inconclusive are left out. Calls of active or inactive are those of the source. Calls come from the whole dose curve; as a rule, active = well fitted curve in the direction sought with a large enough effect; inconclusive = small, poorly fitted or top-dose-only effect, or another doubt; inactive = no such curve, though single readings can be large; an effect the other way counts as inactive or inconclusive.

Legend:
[1] = MultiTox-Fluor Cytotoxicity Assay - LYMP1-003 - Dead Cells (AID 961); note: nearly all actives have a fitted effect of over 70% in size
Summary of the method: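 Human lymphoblastoid LYMP1-003 cells (2500/well) were treated with compounds for 16 hr at 37 C in complete medium. Dead-cell protease release was read by bis-AAF-R110 fluorescence (Ex/Em 485/520). AC50 came from Hill fits, normalized to DMSO and 15 uM tetraoctylammonium bromide.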

[2] = MultiTox-Fluor Cytotoxicity Assay - LYMP1-003 - Live Cells (AID 962);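 note: cells exposed to compound for 16 hours at 37 °C; cytotoxic hits lower the live-cell protease signal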
Summary of the method: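 Live-cell protease activity (GF-AFC substrate, 405/510 nm, 60 min at room temperature) after 16 h, 37 C compound exposure of human lymphoblastoid LYMP1-003 cells; concentration-response fitted to the Hill equation for AC50.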

[3] = Cell Viability - LYMP1-003 - Assay at 24 hr (AID 963)
Summary of the method: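 Concentration-response qHTS: ATP loss measured by CellTiter-Glo luminescence after 24 h compound exposure at 37 C. Cells were LYMP1-003 human lymphoblastoid, 2500 per well. AC50 derived via standard Hill equation modeling.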

[4] = Cell Viability - LYMP2-013 (AID 970); note: series mostly up to about 92 µM; nearly all actives have a fitted effect of over 55% in size
Summary of the method: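 qHTS cytotoxicity: ATP-dependent luminescence (CellTiter-Glo, 30 min room temperature) read after 24 h compound exposure at 37 C of 2500 LYMP2-013 lymphoblastoid cells per well. Concentration-response fitted with Hill equation to give AC50.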

[5] = Cell Viability - LYMP2-015 (AID 971); note: nearly all actives have a fitted effect of over 55% in size
Summary of the method: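 Cytotoxicity readout: decrease in intracellular ATP (CellTiter-Glo luminescence) in 2500 LYMP2-015 lymphoblastoid cells/well after 24 h compound exposure at 37 C. Concentration-response data fitted with the standard Hill equation to give AC50.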

[6] = Cell Viability - LYMP2-019 (AID 973); note: nearly all actives have a fitted effect of over 55% in size
Summary of the method: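 AC50 values come from Hill-equation fits of luminescent intracellular ATP (CellTiter-Glo, 30 min, room temperature) following 24 h compound exposure at 37 C. Cells: LYMP2-019 lymphoblastoid line, 2500 per well, in complete culture medium.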

[7] = Cell Viability - LYMP2-023 (AID 975);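 note: cellular ATP measured by luciferase luminescence as viability proxy; series mostly up to about 92 µM; nearly all actives have a fitted effect of over 55% in size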
Summary of the method: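 Intracellular ATP, read by CellTiter-Glo luminescence, reports viability after 24 hr compound exposure at 37 C. 2500 lymphoblastoid cells/well (LYMP2-023) seeded 5 hr beforehand; Hill fits give AC50; positive control tetraoctylammonium bromide.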

[8] = Cell Viability - LYMP2-025 (AID 976); note: series mostly up to about 92 µM
Summary of the method: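 Cytotoxicity read as loss of intracellular ATP (luciferase luminescence) after 24 h compound treatment at 37 C. Uses LYMP2-025 lymphoblastoid cells in 1536-well format; Hill-equation modelling gives AC50; tetraoctylammonium bromide as positive control.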

[9] = Cell Viability - LYMP2-002 (AID 977); note: series mostly up to about 92 µM
Summary of the method: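 In this qHTS viability screen, 2500 human lymphoblastoid cells per well receive compound for 24 hr at 37 C, and luciferase-based ATP luminescence gives the viability signal. Tetraoctylammonium bromide serves as positive control.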

[10] = Cell Viability - LYMP2-006 (AID 978); note: series mostly up to about 92 µM; nearly all actives have a fitted effect of over 60% in size
Summary of the method: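 Potency values are Hill-fit AC50s for decreases in intracellular ATP (CellTiter-Glo luminescence). LYMP2-006 lymphoblastoid cells, 2500 per well, were exposed to compound in complete culture medium for 24 hr at 37 C.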

[11] = Cell Viability - LYMP2-008 (AID 980); note: nearly all actives have a fitted effect of over 60% in size
Summary of the method: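 Cytotoxicity determined from ATP-dependent luciferase luminescence (CellTiter-Glo) following 24 h compound exposure of human lymphoblastoid LYMP2-008 cells at 37 C. Concentration-response data fitted to the Hill equation to give AC50.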

[12] = Cell Viability - LYMP2-012 (AID 982)
[13] = Cell Viability - LYMP2-014 (AID 983); note: series mostly up to about 92 µM; nearly all actives have a fitted effect of over 50% in size
Summary of the method: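 Intracellular ATP loss, read by luciferase luminescence, measures acute cytotoxicity after 24 h compound exposure of lymphoblastoid LYMP2-014 cells (2500/well, 37 C). Concentration-response data fitted to the Hill equation for AC50.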

[14] = Cell Viability - LYMP2-016 (AID 984); note: nearly all actives have a fitted effect of over 55% in size
Summary of the method: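 Cytotoxicity was scored by luminescent ATP content (CellTiter-Glo) after 24 h compound exposure at 37 C of a human lymphoblastoid line at 2500 cells/well. Concentration-response data were fitted to the Hill equation for AC50.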

[15] = Cell Viability - LYMP2-018 (AID 985); note: nearly all actives have a fitted effect of over 50% in size
Summary of the method: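 Viability read as CellTiter-Glo luminescence (cellular ATP) after 24 hr compound exposure at 37 C of 2500 LYMP2-018 lymphoblastoid cells/well, pre-plated 5 hr. Hill-equation modelling gave AC50.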

[16] = Cell Viability - LYMP2-026 (AID 989); note: nearly all actives have a fitted effect of over 50% in size
Summary of the method: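 Cytotoxicity read as ATP-dependent luminescence (CellTiter-Glo, 30 min room temperature) after 24 h compound treatment at 37 C. LYMP2-026 lymphoblastoid line seeded at 2500 cells/well; AC50 derived by standard Hill equation.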

[17] = Cell Viability - LYMP1-002 - Assay at 24 hr (AID 993)
Summary of the method: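 qHTS cytotoxicity at 24 h: CellTiter-Glo ATP luminescence in lymphoblastoid line LYMP1-002 incubated with compound at 37 °C. Concentration-response modeled with the Hill equation for AC50; tetraoctylammonium bromide served as positive control.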

[18] = Cell Viability - LYMP1-002 - Assay at 40 hr (AID 994); note: nearly all actives have a fitted effect of over 60% in size
Summary of the method: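 Cytotoxicity was read as loss of cellular ATP (CellTiter-Glo luminescence) after 40 hr compound exposure at 37 C of 2500 LYMP1-002 lymphoblastoid cells per well. Concentration-response data were fitted with the standard Hill equation to give AC50.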

[19] = molecular target: Rap guanine nucleotide exchange factor 3 (Homo sapiens) (UniProt O95398); assay: Confirmatory qHTS for antagonist of cAMP-regulated guanine nucleotide exchange factor 3 (EPAC1) (AID 1645880); note: nearly all actives have a fitted effect of over 55% in size
Summary of the method: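 Released BODIPY-GDP fluoresces less than Rap1-bound BODIPY-GDP; the signal is followed at 480/540 nm at 5-min intervals over 30 min, after 5 min at room temperature. Reactions contain 100 nM EPAC1, 250 nM RAP1B-BODIPY-GDP and 50 uM GDP; results are normalized to ATA and DMSO.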

[20] = molecular target: Rap guanine nucleotide exchange factor 4 (Homo sapiens) (UniProt Q8WZA2); assay: Confirmatory qHTS for antagonist of cAMP-regulated guanine nucleotide exchange factor 4 (EPAC2) (AID 1645885); note: nearly all actives have a fitted effect of over 25% in size

Measured: Potency

Sequence of Rap guanine nucleotide exchange factor 3 (Homo sapiens) (O95398 whole entry, looked up): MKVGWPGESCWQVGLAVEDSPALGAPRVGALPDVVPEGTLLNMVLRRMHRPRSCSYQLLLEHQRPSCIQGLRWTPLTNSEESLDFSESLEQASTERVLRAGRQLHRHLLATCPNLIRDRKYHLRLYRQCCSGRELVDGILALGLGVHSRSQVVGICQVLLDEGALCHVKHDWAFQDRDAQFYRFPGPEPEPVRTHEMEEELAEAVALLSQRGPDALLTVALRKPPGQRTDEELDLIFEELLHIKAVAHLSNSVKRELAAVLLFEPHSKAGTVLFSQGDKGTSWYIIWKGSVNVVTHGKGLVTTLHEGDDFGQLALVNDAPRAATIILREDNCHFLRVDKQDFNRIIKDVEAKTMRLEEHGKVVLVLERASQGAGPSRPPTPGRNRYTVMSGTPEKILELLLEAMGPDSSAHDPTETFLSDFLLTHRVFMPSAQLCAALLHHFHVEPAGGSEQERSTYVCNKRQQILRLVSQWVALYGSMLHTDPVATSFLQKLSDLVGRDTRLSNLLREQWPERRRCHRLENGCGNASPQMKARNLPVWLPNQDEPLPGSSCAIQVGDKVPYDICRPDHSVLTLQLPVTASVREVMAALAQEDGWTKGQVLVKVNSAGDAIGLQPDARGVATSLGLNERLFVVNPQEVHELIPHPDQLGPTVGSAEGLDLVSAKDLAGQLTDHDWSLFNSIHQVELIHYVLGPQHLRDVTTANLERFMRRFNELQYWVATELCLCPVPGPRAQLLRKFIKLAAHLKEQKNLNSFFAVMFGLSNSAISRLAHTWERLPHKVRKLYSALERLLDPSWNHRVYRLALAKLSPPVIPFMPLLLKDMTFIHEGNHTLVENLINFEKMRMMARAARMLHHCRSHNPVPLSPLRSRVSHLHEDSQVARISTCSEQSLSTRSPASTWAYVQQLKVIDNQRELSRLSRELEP
Sequence of Rap guanine nucleotide exchange factor 4 (Homo sapiens) (Q8WZA2 whole entry, looked up): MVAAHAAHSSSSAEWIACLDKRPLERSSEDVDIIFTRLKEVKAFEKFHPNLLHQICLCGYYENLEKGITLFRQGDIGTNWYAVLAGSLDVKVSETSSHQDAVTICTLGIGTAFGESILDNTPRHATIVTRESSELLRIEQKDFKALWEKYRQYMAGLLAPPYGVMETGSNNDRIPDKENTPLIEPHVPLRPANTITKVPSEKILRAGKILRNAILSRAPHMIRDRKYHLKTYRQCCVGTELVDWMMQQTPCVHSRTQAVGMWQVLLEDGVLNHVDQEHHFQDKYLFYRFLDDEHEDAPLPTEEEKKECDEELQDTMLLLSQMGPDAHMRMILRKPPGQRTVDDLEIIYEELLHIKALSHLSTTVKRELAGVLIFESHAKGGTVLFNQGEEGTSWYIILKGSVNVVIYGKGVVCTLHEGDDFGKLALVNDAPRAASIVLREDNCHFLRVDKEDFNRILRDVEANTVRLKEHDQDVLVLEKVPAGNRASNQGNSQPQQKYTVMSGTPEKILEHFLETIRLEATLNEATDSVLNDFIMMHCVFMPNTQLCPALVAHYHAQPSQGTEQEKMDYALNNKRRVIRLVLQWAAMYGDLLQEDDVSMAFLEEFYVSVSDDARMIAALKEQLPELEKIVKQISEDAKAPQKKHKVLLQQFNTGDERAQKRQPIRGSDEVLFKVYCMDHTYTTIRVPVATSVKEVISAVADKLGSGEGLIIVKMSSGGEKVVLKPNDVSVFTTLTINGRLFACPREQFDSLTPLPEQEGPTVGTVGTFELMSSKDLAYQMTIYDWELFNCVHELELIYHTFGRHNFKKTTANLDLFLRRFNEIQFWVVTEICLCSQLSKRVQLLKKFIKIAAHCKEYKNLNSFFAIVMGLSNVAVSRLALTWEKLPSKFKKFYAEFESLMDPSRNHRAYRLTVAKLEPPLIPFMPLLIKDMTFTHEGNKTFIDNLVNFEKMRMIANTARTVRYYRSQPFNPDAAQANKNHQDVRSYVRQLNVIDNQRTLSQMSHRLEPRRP

CC(C)(c1ccc(OCC2CO2)cc1)c1ccc(OCC2CO2)cc1 (stereo not given)
not listed: [19] | [20]
inactive: all other assays above

C(=C/c1ccccc1)/CN1CCN(CCOC(c2ccccc2)c2ccccc2)CC1
inactive: [19] | [20]
